Outcome data for 15 compounds are collected here from PubChem BioAssay AID1053117 (Broad Institute, 2014).

SMILES strings stand for the structures. Entries with a potency or affinity are not part of this list. Activity calls are given as the source filed them.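 The calls were made as follows: active = compounds lowering cell ATP signal with a fitted half-effect dose at most twice the top valid dose; inconclusive = flat curve with 30 to 70% signal loss, or bad fit; inactive = wrong direction, flat within 30%, or weaker than limit.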

This test in a line: viability loss in HEK293 kidney cells – cell-based, cherry-picks, set 5, cytotoxicity control, dose response (AID 1053117).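 Also: more negative means greater loss of ATP signal and more cytotoxicity.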 To be noted: HEK293T viability, CellTiter-Glo ATP luminescence, 72 h; series mostly up to 26 µM.
For `C[C@H](CO)N1C[C@H](C)[C@H](CN(C)Cc2ccccc2)Oc2ncc(-c3ccccc3)cc2C1=O`, the outcome was inactive.

For the compound `COCC(=O)Nc1ccc2c(c1)C(=O)N(C)[C@H]1CC[C@H](CC(=O)NCc3ccccc3Cl)O[C@H]1CO2`, the compound was classed as inactive.

For `Cc1c(NC(=O)c2ccc3nsnc3c2)cccc1[N+](=O)[O-]`, the compound was classed as inactive.

Turning to `Cc1ccc([N+](=O)[O-])cc1NC(=O)CN(C(=O)c1ccccc1Cl)C1CCCCC1`, the call was inactive.

In the case of `Cc1ccccc1S(=O)(=O)N1CC[C@H]2[C@H](CO)Nc3ccc(-c4ccc(C#N)cc4)cc3[C@H]21`, the compound was called inactive.

Take `O=S(=O)(c1ccccc1F)N1CC[C@@H]2[C@H]1c1cc(-c3cccc(F)c3)ccc1N[C@@H]2CO`: the result was inactive.

On to `Cc1cccc(NC(=O)c2ccc(C3SCC(=O)N3CCc3ccccc3)cc2)c1` (stereo not given), for which the result was inactive.

Turning to `CCC(C)(C)NC(=O)C(OC(=O)c1ccco1)c1ccccc1OC` (stereo not given), the compound was called inactive.

As for `Cc1cc(C)n2ncc(C(=O)NCc3ccc(Cl)cc3)c2n1`, the result was inactive.

As for `CCCCNC(=O)Nc1nc2ccc(CC)cc2s1`, the compound was classed as inactive.

`C[C@@H]1CN([C@@H](C)CO)C(=O)c2cccc(NC(=O)Nc3ccc(C(F)(F)F)cc3)c2O[C@H]1CN(C)C(=O)Nc1cccc2ccccc12`: the call was inactive.

As to `Cc1cccc(N2CCN(S(=O)(=O)c3cn(C)cn3)CC2)c1C`, the outcome was inactive.

Consider `c1ccc2[nH]c(SCc3cn4cccnc4n3)nc2c1`, for which the outcome was inactive.

For `CC(C)(C)c1cc(Cl)c(O)c(NC(=S)NC(=O)c2cccnc2)c1`, the result was inactive.

Consider `C[C@H](CO)N1C[C@H](C)[C@H](CN(C)C)Oc2cc(C#C[C@@H](C)O)ccc2S1(=O)=O`, for which the outcome was inactive.
